# Laboratory results published in PubChem BioAssay (NCATS).
# Results filed as inconclusive are left out. Where a call stands in place of a potency, no number is given. Activity calls are given as the source filed them. Calls come from the whole dose curve; as a rule, active = well fitted cell-killing curve with a large enough effect; inconclusive = small, poorly fitted or top-dose-only effect; inactive = flat fitted curve, though single readings scatter.
# Test: Quantitative highthroughput screen to assess conditional lethalithy of NOMO1 cells grown in RPMI1640 with untreated serum (RPMI+s) (AID 1963876); note: nearly all actives have a fitted effect of over 35% in size
# Details: NOMO1 AML cells in RPMI+serum, CellTiter-Glo viability, 48 h; series mostly up to 45.8 µM
# Description: Assay Provider: Jason Cantor Ph.D.
# Department of Biochemistry
# University of Wisconsin-Madison, Madison, WI, USA
# Chemical screening studies have identified drug sensitivities across hundreds of cancer cell lines but most putative therapeutics fail to translate. Discovery and development of drug candidates in models that more accurately reflect nutrient levels in human blood is a major challenge. Here we performed high-throughput screens in conventional versus Human Plasma-Like Medium (HPLM) to identify compounds that were "missed" when screening using the artificial culture condition. Sets of conditional anticancer compounds spanned phases of clinical development and included non-oncology drugs were assessed. […] We also traced conditional phenotypes for several chemotherapeutics to availability of HPLM-specific metabolites and confirmed others for compounds whose reported targets are encoded by nonessential genes. Our findings establish generalizable strategies for exploiting conditional lethality in HPLM to reveal therapeutic candidates and mechanisms of action in cancer cells.
# Described herein are the results of each viability screens against three cell lines: NOMO1 (an acute myeloid leukemia cell line); P12-Ichikawa (a T-cell acute lymphoblastic leukemia); and SEM (a B-cell ALL). Each assay was screened using 3 different cell culture media: homemade human plasma-Like medium with 10% dialyzed fetal bovine serum (HPLM+ds); RPMI1640 with 10% untreated FBS and 5mM glucose (RPMI+s); and RPMI1640 with 10% dialyzed fetal bovine serum and 5 mM glucose (RPMI+ds).
# PROTOCOL TABLE (as described by Inglese J, Shamu CE and Guy RK. 2007)
# SEQUENCE No. (e.g., 1, 2, 3, etc.); […] (e.g., Cells, Incubation, Reagent, etc.); VALUE and DESCRIPTION.
# 1; Cells; 5 uL; white, solid bottom 1536-well Greiner assay plate.
# 2; Compounds; 23 nL; Kalypsis pin tool (Wako USA) equipped with a 1536-well pin head to transfer to the assay plates.
# 3; Incubation; 48 hours; 37C incubation.
# 4; Reagent; 3 uL; CellTiter Glo (Promega).
# 5; Incubation; 5 min, room temperature
# 6; Detection; Luminescence, Viewlux PerkinElmer.
# NOTES (numbers refer to Sequence numbers above)
# 1. Briefly, 5 ul of cell reagent was dispensed using a Multidrop Combi Dispenser. The NOMO1 and SEM cells were plated at 500 cells/well and the P12-Ichikawa line at 1000 cells/well.
# 2. After seeding the cells, 23 nL of MIPE 4.1 library compounds (in DMSO) were added to each plate using a Kalypsys 1536 Pintool dispenser. Bortezomib at final concentration of […] and DMSO were added to each plate as positive and negative controls respectively. For each screen, MIPE 4.1 compounds were added over an eleven-point concentration range […] in 3-fold dilutions.
# 3. Each plate was covered with a stainless steel gasketed lid to prevent evaporation and incubated for 48 hour at 37C, 95% relative humidity, and 5% CO2.
# 4-5. Three microliter CellTilter-GloTM luminescent substrate mix (Promega) reagent was added to the assay plate and incubated at room temperature for 5 min.
# 6. The luminescence signal was measured using a ViewLux (PerkinElmer) multiplate reader with a 2 second exposure time per plate. Data for each compound were normalized as percent viability such that measurements for DMSO and the empty well controls in each plate were defined as 100% and 0%, respectively.
# Potency is the fitted concentration of half-maximal effect.
row,Structure (SMILES),Potency
1,Cc1cc(C=c2sc3nc4ccccc4n3c2=O)c(C)n1-c1ccccc1,inactive
2,Nc1cccc2c1C(=O)N(C1CCC(=O)NC1=O)C2=O (stereo not given),inactive
3,COc1ccccc1OCC(O)COC(N)=O (stereo not given),inactive
4,Clc1ccc(COC(Cn2ccnc2)c2ccc(Cl)cc2Cl)c(Cl)c1 (stereo not given),inactive
5,CN(C)C1CCN(C(=O)c2ccc(NC(=O)Nc3nc(N4CCOCC4)nc(N4CCOCC4)n3)cc2)CC1,662 nM (active)
6,Cc1noc(NS(=O)(=O)c2ccc(N)cc2)c1C,inactive
7,Cn1cc(C[C@@H](N)C(=O)O)c2ccccc21,inactive
8,O=C(c1ccc(F)cc1)C1CCN(CCn2c(=O)[nH]c3ccccc3c2=O)CC1,inactive
9,CN[C@@H](C)[C@H]1[C@H](O)C[C@@]2(C)[C@@H]3CC[C@H]4C(C)(C)[C@@H](NC)CC[C@@]45C[C@@]35CC[C@]12C,inactive
10,COc1ccc2c(c1)CC[C@H]1[C@@H]2CC[C@]2(C)[C@@H](NCCCCCCN3C(=O)C=CC3=O)CC[C@H]12,inactive
11,CN(C(Cc1ccc(OS(=O)(=O)c2cccc3cnccc23)cc1)C(=O)N1CCN(c2ccccc2)CC1)S(=O)(=O)c1cccc2cnccc12 (stereo not given),inactive
12,C[C@]12CC[C@H](O)CC1=CCC1C2CC[C@]2(C)C(n3cnc4ccccc43)=CCC12 (stereo not given in full),inactive
13,NC(=O)c1cccc(N)c1,inactive
14,COC(=O)Nc1nc2ccc(S(=O)c3ccccc3)cc2[nH]1 (stereo not given),inactive
15,OC(Cn1cncn1)(Cn1cncn1)c1ccc(F)cc1F,inactive
16,NC(=O)c1ncn([C@@H]2O[C@H](CO)[C@@H](O)[C@@H]2O)c1N,inactive
17,CC1(C)[C@H](O[C@H]2O[C@H](C(=O)O)[C@@H](O)[C@H](O)[C@H]2O[C@@H]2O[C@H](C(=O)O)[C@@H](O)[C@H](O)[C@H]2O)CC[C@@]2(C)[C@H]1CC[C@]1(C)[C@H]2C(=O)C=C2[C@H]3C[C@@](C)(C(=O)O)CC[C@]3(C)CC[C@]21C,inactive
18,CCOC(=O)[C@H](CCc1ccccc1)N[C@@H](C)C(=O)N1CCCC1C(=O)O (stereo not given in full),inactive
19,NC1CCC(N[C@@H]2C[C@H]2c2ccccc2)CC1 (stereo not given in full),inactive
20,COc1cccc(OC)c1-c1cc(C(=O)NC2(C(=O)O)C3CC4CC(C3)CC2C4)nn1-c1ccnc2cc(Cl)ccc12 (stereo not given),inactive

row,Structure (SMILES),Potency
1,Cc1cnc(NC(=O)C2=C(O)c3ccccc3S(=O)(=O)N2C)s1,inactive
2,CCN(c1ccccc1)c1cc(NC)[n+](C)c(C)n1,inactive
3,COc1ccc(Cn2ccc3ccc(C(=O)NO)cc32)cc1,inactive
4,CC(C)(C)C(=O)OCOP(=O)(COCCn1cnc2c(N)ncnc21)OCOC(=O)C(C)(C)C,235 nM (active)
5,CCCCCN(CCC12CC3CC(CC(C3)C1)C2)C(=O)NCCCc1ccncc1,inactive
6,COc1ncc(-c2ccc3c(Nc4cc(Oc5cc(F)cc(F)c5)cc(C(=O)O)c4)c(S(=O)(=O)NC4CC4)cnc3c2)c(OC)n1,inactive
7,CO[C@H]1C=CO[C@@]2(C)Oc3c(C)c(O)c4c(O)c(c5c(c4c3C2=O)NC2(CCN(CC(C)C)CC2)N=5)=NC(=O)C(C)=CC=C[C@H](C)[C@H](O)[C@@H](C)[C@@H](O)[C@@H](C)[C@H](OC(C)=O)[C@H]1C,inactive
8,CC[C@]1(O)C[C@H]2CN(CCC3=c4ccccc4=N[C]3[C@@](C(=O)OC)(c3cc4c(cc3OC)N(C)[C@H]3[C@@](O)(C(N)=O)[C@H](O)[C@]5(CC)C=CCN6CC[C@]43[C@@H]65)C2)C1,93.5 nM (active)
9,c1cc(OCCN2CCCCC2)cc(-c2n[nH]c3ccc(-c4ncn[nH]4)cc23)c1,inactive
10,N#Cc1c(NC(=O)c2cccc3ccccc23)sc2c1CCCC2,935 nM (active)
11,C[C@H]1c2cccc(O)c2C(O)=C2C(=O)[C@]3(O)C(O)=C(C(N)=O)C(=O)[C@@H](N(C)C)[C@@H]3[C@@H](O)[C@@H]21,inactive
12,c1ccc(-c2nn3c(c2-c2ccnc4cc(OCCN5CCOCC5)ccc24)CCC3)nc1,inactive
13,COc1cc2c(cc1OC)C1CC(=O)C(CC(C)C)CN1CC2 (stereo not given),inactive
14,COCCNCCCn1c(C(=O)CF)c(-c2ccc(C)cc2)c2c(N)ncnc21,inactive
15,COC(=O)Nc1nc2ccc(C(=O)c3ccccc3)cc2[nH]1,3320 nM (active)
16,CNC(=O)[C@H](CC1=CN=C2C=CCC=C12)NC(=O)[C@@H](CC(=O)NO)CC(C)C,8330 nM (active)
17,NC(=O)Nc1cc(-c2cccc(F)c2)sc1C(=O)N[C@H]1CCCNC1,1050 nM (active)
18,CN(C)c1ccc(C2Nc3ccc4ccccc4c3C3=C2C(=O)CC(C)(C)C3)cc1Br (stereo not given),inactive
19,CC(=O)[C@]1(O)Cc2c(O)c3c(c(O)c2[C@@H](O[C@H]2C[C@H](N)[C@@H](O)[C@H](C)O2)C1)C(=O)c1ccccc1C3=O,2960 nM (active)
20,CN1CCN(c2cccc(Nc3nc4c(-c5ccc(S(C)(=O)=O)cc5)cccn4n3)c2)CC1,inactive
